Bioassay records: PubChem, several laboratories
FAK blocker: FAK (human) kinase inhibition; biochemical FAK kinase activity assay; inhibition, %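 (tested at 7 µM)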; 97,000 tested, 0.84% active; AID 727
ERb coact inh: ER-beta (human) coactivator binding inhibition; 86,000 tested, 1.3% active; TR-FRET ER-beta LBD / SRC1-Cy5 peptide binding; receptor agonist-loaded with 1 µM estradiol; Q92731; inhibition, % at 25.6 µM;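 active = compounds whose percent inhibition of the receptor-coactivator binding signal exceeds about 50% in the single-dose screen, limit read from the data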
Target sequence (Q92731 whole entry, looked up, the tested form may be a part): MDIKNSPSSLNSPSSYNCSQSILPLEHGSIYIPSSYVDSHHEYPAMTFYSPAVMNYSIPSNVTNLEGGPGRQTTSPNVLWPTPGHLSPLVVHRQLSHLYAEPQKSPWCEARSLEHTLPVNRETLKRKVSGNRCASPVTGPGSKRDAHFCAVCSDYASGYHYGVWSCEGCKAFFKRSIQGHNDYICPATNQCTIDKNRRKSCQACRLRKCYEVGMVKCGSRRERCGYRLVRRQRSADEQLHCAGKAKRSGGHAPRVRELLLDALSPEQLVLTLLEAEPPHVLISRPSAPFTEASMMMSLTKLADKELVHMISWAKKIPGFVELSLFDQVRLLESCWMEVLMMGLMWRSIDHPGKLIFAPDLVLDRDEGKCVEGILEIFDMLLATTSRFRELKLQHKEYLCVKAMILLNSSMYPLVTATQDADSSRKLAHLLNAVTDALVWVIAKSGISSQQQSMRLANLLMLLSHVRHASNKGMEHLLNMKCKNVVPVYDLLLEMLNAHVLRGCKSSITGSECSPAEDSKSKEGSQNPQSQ
ERa SRC1 inh: ER-alpha (human) coactivator binding inhibition; TR-FRET ER-alpha LBD / SRC-1 peptide, estradiol-bound; 86,000 tested, 1.7% active; inhibition, % at 25.6 µM; AID 629; P03372; in the data active = inhibition above about 50%
ERa coact pot: enhances coactivator binding to human estrogen receptor alpha; TR-FRET ERalpha-LBD/SRC-Cy5 coactivator binding, 2 h; 100 = basal binding, no effect; coactivator binding (% of control), % at 25.6 µM; P03372; AID 639; 86,000 tested, 1.3% active; in the data active = activity above about 200%;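 also: binding measured in presence of low estradiol as agonist stimulus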
Smad3 inh: Smad3 (human) transcription factor binding inhibition; P84022; TR-FRET Smad3/Dy647-FoxH1 peptide binding, europium anti-His; inhibition, % at 25 µM; 88,000 tested, 0.29% active; AID 630;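 active = compounds that reduce the energy-transfer binding signal between the protein and its labelled peptide by more than half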
FAK inh conf: FAK (human) inhibition confirmed; shares compounds with FAK blocker; FAK kinase biochemical inhibition assay; inhibition, % at 7 µM; 750 tested, 28% active; AID 794
Hits are given with their value; - = inactive; . = not tested or not shown; [ ] = another dose, or the depositor's remark. Sampled rows, rich in hits. Any-hit rate of the full collection: about 3.3%. Rule as the data show it, unless noted: active = inhibition above about 19%; inactive = the rest.

SMILES	FAK blocker	ERb coact inh	ERa SRC1 inh	ERa coact pot	Smad3 inh	FAK inh conf
O=C1C(=O)c2c(C(=O)c3ccccc3)coc2-c2ccccc21	32	-	-	-	-	20
COc1cc(N/C=C(\C(C)=O)c2ccccc2)cc(OC)c1	-	.	.	.	.	.
O=c1[nH]c(Nc2ccccc2)cc2ccccc12	38	-	-	-	58	35
COc1cc(CNCc2ccccn2)ccc1OCc1ccc(Cl)cc1Cl	-	.	.	.	.	.
Cn1c(CO)cnc1SCc1ccc(Cl)cc1	-	.	.	.	.	.
Cc1ccccc1NC(=O)CN1C(=O)S/C(=C\c2cccn2-c2cccc(C(=O)O)c2)C1=O	-	.	.	.	.	.
Cc1n[nH]c(C)c1N=Nc1cc(Cl)ccc1Cl	41	.	.	.	.	21
CCOC(=O)C1=C(N)n2c(s/c(=C\c3cccnc3)c2=O)=C(C(=O)OCC)C1c1cccnc1 (stereo not given)	.	-	-	-	-	.
CC(C)(C)c1nc(SCC(=O)NCc2ccco2)c2ccccc2n1	38	.	.	.	.	-
O=C(c1ccco1)[C@@H]1[C@@H]2C(=O)N(c3ccccc3)C(=O)[C@@H]2C2c3ccccc3C=CN21 (stereo not given in full)	19	.	.	.	.	-
CCn1c2ccccc2c2nnc(SCC(N)=O)nc21	-	-	-	-	-	.
CC(C)/C(=N\[N+](C)(C)C)c1ccccc1	.	.	.	.	-	.
Cc1cc(C)c(NC(=O)C(C)c2cccc(C(=O)c3ccccc3)c2)c(C)c1 (stereo not given)	-	.	.	.	.	.
CCOC(=O)Cn1c(=O)oc2cc(S(=O)(=O)Nc3ccc(N(CC)CC)cc3C)ccc21	-	-	-	-	-	.
O=C(Nc1nc2ccccc2n1CCN1CCCC1)c1ccc(Cl)cc1	.	-	-	-	-	.
CN(C)S(=O)(=O)c1nc(Cl)c2[nH]cnc2n1	.	.	.	.	-	.
O=C(O)CC[C@]1(C(=O)O)CCC(=O)c2ccccc21	.	.	.	.	-	.
Cc1ccc(Sc2c(C)nn(C(=O)c3cccc(S(=O)(=O)N4CCOCC4)c3)c2C)cc1	-	-	-	237[fluorescence artefact?]	-	.
Nc1nnc2c(n1)CCCC2	21	-	-	-	-	-
CCCCc1nc2n[nH]c(N)c2c2c1CCC2	20	-	-	-	-	-
Oc1ccc(NCc2ccccc2OCc2ccccc2F)cc1	35	.	.	.	.	-
Cc1cccc(/C(N)=N/OC(=O)CCc2ccccc2)c1	-	.	.	.	.	.
Cc1cc(NC(=O)c2cc(-c3cccc(Cl)c3)on2)no1	-	-	-	-	-	.
Cc1ccc(Nc2ccccc2)cc1	-	-	-	-	-	.
NC(N)=N/N=C(\c1ccccc1)c1ccc(O)cc1O	.	.	.	.	-	.
SMILES	FAK blocker	ERb coact inh	ERa SRC1 inh	ERa coact pot	Smad3 inh	FAK inh conf
COc1ccc(S(=O)(=O)Nc2cc(Sc3ncn[nH]3)c(O)c3ccccc23)cc1	45	.	.	.	.	-
O=C(N/N=C/C=C/c1ccc([N+](=O)[O-])cc1)c1cccs1	56	.	.	.	.	21
FC(F)(F)c1ccc(N2CCOCC2)c(NC2=NCCCCC2)c1	-	-	-	-	-	.
O=C(O)C1C(C(=O)O)C(C(=O)O)C1C(=O)O (stereo not given)	.	.	.	.	-	.
CCOC(=O)c1ccc(NC2=CC(=O)C(=O)c3ccccc32)cc1	36	-	-	-	78	35
O=c1[nH]c2ccccc2nc1N1CCOCC1	-	-	-	-	-	.
NC(=O)c1c(NC(=O)c2ccco2)sc2c1CCC2	20	-	-	-	-	-
O=C(Nc1ccccc1)Nc1ccc2snnc2c1	-	-	-	-	-	.
Cc1ccc(N2C(=O)[C@@H]3[C@H](C2=O)C2c4ccccc4C=CN2[C@@H]3C(=O)c2ccco2)cc1 (stereo not given in full)	32	.	.	.	.	-
c1cncc(CNCc2cccnc2)c1	.	.	.	.	-	.
Cc1ccc2c(CC(=O)OCc3cc(=O)n4c(n3)sc3ccccc34)coc2c1	23	.	.	.	.	-
O=C1C2[C@@H](c3ccccc3)N[C@@H](c3ccccc3)C1[C@@H](c1ccccc1)N[C@H]2c1ccccc1	.	.	.	.	-	.
Cc1ccc2c(n1)sc1c(N)ncnc12	49	-	-	-	-	-
O=C(NCCc1c[nH]c2ccccc12)C1CCN(c2nnc(N3CCCC3=O)s2)CC1	36	-	-	-	-	31
Cn1c2ccccc2c2nnc(SCN3C(=O)c4ccccc4C3=O)nc21	.	-	-	-	-	.
Cc1nn(C(=O)c2ccco2)c(C)c1CN1C(=O)c2ccccc2C1=O	32	-	-	200[fluorescence artefact?]	-	-
Cc1c(NC(=O)c2ccc(F)c(S(=O)(=O)N3CCOCC3)c2)c(=O)n(-c2ccccc2)n1C	-	-	-	-	-	.
CCN1C(=O)c2cccc3c(S(=O)(=O)NCc4ccco4)ccc1c23	21	-	-	-	-	-
O=c1oc2ccccc2n1CCn1c2ccccc2c2nc3ccccc3nc21	30	-	77	-	-	46
CCOc1cccc(CNc2ccc(O)cc2)c1OCc1ccc(Cl)cc1	30	.	.	.	.	-
N=C(N)SCc1cc(Cl)cc(Cl)c1O	.	.	.	.	-	.
CCn1c(=O)c2cc(C(=O)Nc3cc(C)on3)sc2c2ccccc21	-	-	54[fluorescence artefact?]	-	-	.
CCCCN1CC(O)=C(c2nc(-c3ccc(Cl)cc3)cs2)C1=N	32	-	64[fluorescence artefact?]	256[fluorescence artefact?]	-	-
CCOC(=O)C(Sc1nn(C)c(=S)s1)C(C)=O (stereo not given)	-	-	-	-	-	.
Cc1ccc(NC2=C(N3CCOCC3)C(=O)c3ccccc3C2=O)cc1	43	.	.	.	.	-
SMILES	FAK blocker	ERb coact inh	ERa SRC1 inh	ERa coact pot	Smad3 inh	FAK inh conf
C[N+](C)(C)CC(=O)N/N=C/c1ccncc1	.	.	.	.	-	.
Cc1ccccc1C(=O)Nc1cccc(C#N)c1	-	-	-	-	-	.
Cc1ccc(S(=O)(=O)c2c(C)cc(C)nc2Cl)c(C)c1	-	.	.	.	.	.
C=CCn1c(SCC(=O)N2CCCC2)nc2scc(-c3cccs3)c2c1=O	40	.	.	.	.	31
O=C(NC1CC1)C1CCN(c2ncnc3c2sc2cccc(F)c23)CC1	-	.	.	.	.	.
Cc1ccc(NC(=O)CN2C(=O)S/C(=C\c3cccn3-c3cccc(C(=O)O)c3)C2=O)c(C)c1	65	.	.	.	.	-
COc1cc(OC)cc(-c2nnc(Nc3nc4c(F)cccc4s3)o2)c1	36	-	-	436[fluorescence artefact?]	-	-
Cc1oc2c(c1C(=O)c1ccccc1)C(=O)C(=O)c1ccccc1-2	30	-	-	-	-	22
COCCOC(=O)C1=C(C)NC2=C(C(=O)CC(c3cccs3)C2)C1c1ccsc1 (stereo not given)	23	-	-	-	-	19
COc1ccc2sc3ccccc3c(=O)c2c1	29	.	.	.	.	-
N#Cc1ccccc1Cn1c(=O)n(CCC(=O)NCc2ccco2)c(=O)c2ccccc21	.	-	-	-	-	.
COc1cccc(-c2nc(-c3ccccn3)no2)c1	98	-	-	-	-	-
CCOC(=O)c1cccc(NS(=O)(=O)c2c(C)[nH]c(=O)[nH]c2=O)c1	21	-	-	-	-	-
CC(C)Cc1nc2n[nH]c(N)c2c2c1CCC2	19	-	-	-	-	-
